These results are taken from PubChem BioAssay (NCI).

The nature of assay [1]: NCI Yeast Anticancer Drug Screen. Data for the rad50 strain (AID 155).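 Also: 0% = growth of vehicle-only cultures of the same strain.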 The note with it: S. cerevisiae rad50 strain growth inhibition; at 50.0 µM; hits give high values. The gist of the method:
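Growth of the mutant yeast was measured after compound exposure and referenced to vehicle-treated cultures.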

Assay [2] can be described thus: NCI Yeast Anticancer Drug Screen. Data for the mec2-1 strain (AID 157). The note with it: S. cerevisiae mec2-1 strain, at 50.0 µM, hits give high values. The gist of the method: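 Mutant yeast (mec2-1) grown with compound; growth inhibition relative to vehicle control reported.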
A short description of assay [3]: NCI Yeast Anticancer Drug Screen. Data for the sgs1 mgt1 strain (AID 161).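 Also: 0% = growth of cultures given vehicle only.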 Particulars: S. cerevisiae sgs1 mgt1 strain, at 50.0 µM, hits give high values. The gist of the method: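 Percent growth inhibition was derived by comparing compound-exposed mutant yeast with vehicle-exposed cultures. The strain carries alterations in DNA damage repair.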
The nature of assay [4]: NCI Yeast Anticancer Drug Screen. Data for the cln2 rad14 strain (AID 165).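 Also: 0% = growth equal to vehicle treated cultures.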 The note with it: S. cerevisiae cln2 rad14 strain, at 50.0 µM, hits give high values. The gist of the method:
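Readout is yeast growth inhibition versus vehicle-treated controls, using a strain with cln2 and rad14 alterations exposed to compound.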

The nature of assay [5]: NCI Yeast Anticancer Drug Screen. Data for the bub3 strain (AID 167). The note with it: S. cerevisiae bub3 mutant strain, at 50.0 µM, hits give high values. The gist of the method:
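Whole-cell yeast assay. The mutant strain was incubated with compounds, and growth inhibition was determined by comparison with vehicle-treated cells.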

Assay [6] in a line: NCI Yeast Anticancer Drug Screen. Data for the mlh1 rad18 strain (AID 175). Particulars: S. cerevisiae mlh1 rad18 strain growth inhibition; at 50.0 µM; hits give high values. Summed up:
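Genetically defined yeast (DNA repair-deficient) exposed to compounds; growth inhibition determined relative to vehicle.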

Structures are written as SMILES. Compounds without any hit were thinned out: in the full panel of roughly 79,000, 15% have a hit. The source made the active and inactive calls. Rule as the data show it: active = growth inhibition above about 70%; inactive = the rest.

Consider `O=C(O)CCC1COc2ccccc2O1` (configuration not stated), for which the growth inhibition in assay [1] was -12.2% (inactive); in assay [2], -8.35% (inactive); in assay [3], 0.8% (inactive); in assay [4], -9.5% (inactive); in assay [5], -14% (inactive); in assay [6], -9.35% (inactive).

As for `CCNc1nc2c(ncn2C2CC(O)C(COP(=O)(O)O)O2)c(=O)[nH]1` (configuration not stated), the growth inhibition in assay [1] was 18.9% (inactive); in assay [2] it was 15.2% (inactive); in assay [3], 27.3% (inactive); in assay [4], 11.8% (inactive); in assay [5], 13.2% (inactive); in assay [6] it was -16.1% (inactive).

Consider `CC(=N\N=C\c1ccccn1)/C(C)=N/N=C(C)/C(C)=N/N=C(C)/C(C)=N/N=C/c1ccccn1`, for which the growth inhibition in assay [1] was 31.7% (inactive); in assay [2] it was 22.2% (inactive); in assay [3], 21.4% (inactive); in assay [4], 14.2% (inactive); in assay [5], 15.2% (inactive); in assay [6], -34% (inactive).

On to `N#Cc1[nH]c(=S)[nH]c1N`, for which the growth inhibition in assay [1] was 4.1% (inactive); in assay [2] it was -7.85% (inactive); in assay [3], 2.6% (inactive); in assay [4], 6.05% (inactive); in assay [5], 11.8% (inactive); in assay [6] it was -40.8% (inactive).

As for `CC1OC(O[C@H]2CC[C@]3(C)[C@H]4CC=C5[C@@H]6[C@@H](C)[C@H](C)CC[C@]6(C(=O)O)CC[C@@]5(C(=O)O)[C@]4(C)CC[C@H]3C2(C)C)C(O)C(O)C1O` (some centres not stated), the growth inhibition was -17.5% (inactive) in assay [1]; -9.8% (inactive) in assay [2]; -10.6% (inactive) in assay [3]; -5.7% (inactive) in assay [4]; -13.7% (inactive) in assay [5]; -58.5% (inactive) in assay [6].

Regarding `NC(Cc1c[nH]c2ccc(F)cc12)C(=O)O` (configuration not stated), the growth inhibition in assay [1] was -4.35% (inactive); in assay [2], -17.5% (inactive); in assay [3], -29.8% (inactive); in assay [4] it was -37% (inactive); in assay [5] it was -14.4% (inactive); in assay [6], 4.15% (inactive).

On to `OCCc1ccccc1CCO`, for which the growth inhibition in assay [1] is -29.6% (inactive); in assay [2], -17.8% (inactive); in assay [3] it was -13.2% (inactive); in assay [4], -16.9% (inactive); in assay [5], -5.4% (inactive); in assay [6], 8.5% (inactive).

`CC1=CCC(CC=O)C1(C)C` (configuration not stated): the growth inhibition in assay [1] is 9.95% (inactive); in assay [2] it was -1.95% (inactive); in assay [3], -6.3% (inactive); in assay [4], -43.4% (inactive); in assay [5], -6.65% (inactive); in assay [6], -3.45% (inactive).

In the case of `N[C@@H](CO)[C@@H](O)c1ccc([N+](=O)[O-])cc1`, the growth inhibition in assay [1] is 1.5% (inactive); in assay [2], -7.7% (inactive); in assay [3], -3.9% (inactive); in assay [4], -38.5% (inactive); in assay [5], 1.5% (inactive); in assay [6], -4.6% (inactive).

As for `O=C(O)c1cc(=O)c2cc3c(cc2o1)OCc1ccccc1-3`, the growth inhibition in assay [1] is 13.8% (inactive); in assay [2] it was -6.15% (inactive); in assay [3] it was 2.1% (inactive); in assay [4], 19.4% (inactive); in assay [5], -6.5% (inactive); in assay [6], 3.55% (inactive).

For the compound `CC(=O)N1CCC23C(=O)CC4C(=CCOC5CC(=O)N(c6ccccc62)C3C54)C1` (configuration not stated), the growth inhibition is -19.1% (inactive) in assay [1]; -23.9% (inactive) in assay [2]; -4.5% (inactive) in assay [3]; 8.9% (inactive) in assay [4]; 3.55% (inactive) in assay [5]; -4.8% (inactive) in assay [6].

Turning to `CCN(CC)CC`, the growth inhibition in assay [1] was -8.4% (inactive); in assay [2] it was -6.2% (inactive); in assay [3], -21.2% (inactive); in assay [4] it was -53.4% (inactive); in assay [5], -19% (inactive); in assay [6], 19.4% (inactive).

With `CSc1nc2c(c(=O)n1C)N=C(c1ccc(Cl)cc1)CC(c1ccccc1)N2` (configuration not stated), the growth inhibition in assay [1] was 16% (inactive); in assay [2], 3.25% (inactive); in assay [3], -5.6% (inactive); in assay [4], 11.4% (inactive); in assay [5] it was -11.6% (inactive); in assay [6], 15.8% (inactive).

As to `O=C(NCCN1CCCCC1)C(O)(C1CCCCC1)C1CCCCC1`, the growth inhibition in assay [1] was -6.85% (inactive); in assay [2] it was 7.65% (inactive); in assay [3] it was 12.2% (inactive); in assay [4] it was 19.2% (inactive); in assay [5], 9.75% (inactive); in assay [6] it was 3.9% (inactive).

For `O=C1C2C(C(=O)N1c1ccccc1)C1(Br)c3ccccc3C2(Br)C2C(=O)N(c3ccccc3)C(=O)C21` (configuration not stated), the growth inhibition was -9.6% (inactive) in assay [1]; 6.3% (inactive) in assay [2]; -3.35% (inactive) in assay [3]; -13.4% (inactive) in assay [4]; -4.55% (inactive) in assay [5]; -2.55% (inactive) in assay [6].

Turning to `COc1cccc(NC(=O)NCCN(C)c2ccccc2)c1`, the growth inhibition in assay [1] was -5.7% (inactive); in assay [2] it was 38.5% (inactive); in assay [3] it was 21.1% (inactive); in assay [4], -17.2% (inactive); in assay [5] it was 23.1% (inactive); in assay [6], 27.2% (inactive).

In the case of `O=C(N(CCc1ccc(O)cc1)Cc1ccc2c(c1)OCO2)C(F)(F)F`, the growth inhibition was 98% (active) in assay [1]; 96.8% (active) in assay [2]; 92.4% (active) in assay [3]; 92.4% (active) in assay [4]; 97.2% (active) in assay [5]; 98.6% (active) in assay [6].

Take `COC(=O)C1C=CN(N(C)C)C2=C1C(=O)c1c(O)cccc1C2=O` (configuration not stated): the growth inhibition was 86% (active) in assay [1]; 93% (active) in assay [2]; 89.2% (active) in assay [3]; 88.1% (active) in assay [4]; 89.5% (active) in assay [5]; 90.2% (active) in assay [6].

Consider `NC1=C(O)c2cccc3cccc(c23)C1=O`, for which the growth inhibition is 9.95% (inactive) in assay [1]; 12.2% (inactive) in assay [2]; 11.8% (inactive) in assay [3]; 2.35% (inactive) in assay [4]; 9.45% (inactive) in assay [5]; 16.4% (inactive) in assay [6].

For `O=[N+]([O-])c1ccc(-c2nc3ccc(Cl)cc3[nH]2)cc1`, the growth inhibition is -16.1% (inactive) in assay [1]; 30.9% (inactive) in assay [2]; 25.2% (inactive) in assay [3]; 21.9% (inactive) in assay [4]; 9.55% (inactive) in assay [5]; 44.5% (inactive) in assay [6].

Turning to `COC(=O)C(C(=O)C(=O)Nc1ccc(C)cc1C)c1nc2ccc([N+](=O)[O-])cc2[nH]c1=O` (configuration not stated), the growth inhibition in assay [1] was 9.05% (inactive); in assay [2] it was -1.7% (inactive); in assay [3], 4.05% (inactive); in assay [4], 7.95% (inactive); in assay [5] it was 4.2% (inactive); in assay [6], 6.65% (inactive).

`CC(C)(C)OC(=O)NCC(O)CNC(=O)OC(C)(C)C`: the growth inhibition in assay [1] is -1.25% (inactive); in assay [2], -6.6% (inactive); in assay [3] it was -45.8% (inactive); in assay [4], -26% (inactive); in assay [5], -22.9% (inactive); in assay [6] it was -24.6% (inactive).
